Screening results (PubChem)
An excerpt weighted towards active compounds, which were near 3.4% of everything screened.
MITF primary: human MITF inhibition, primary screen; O75030; AlphaScreen MITF homodimerization, bead proximity signal; inhibition, % at 2.6 µM; 0.91% of 650,000 active; AID 1259374; in the data active = inhibition above about 50%
TEAD-YAP block: TEAD-YAP interaction inhibition; 1.4% of 640,000 active; AID 1259422; inhibition, % at 9.12 µM; HEK-TIYL cells, TEAD-Gal4/YAP UAS-luciferase luminescence; in the data active = inhibition above about 32%
GPR151 ag: activates the human receptor GPR151; Q8TDV0; PathHunter beta-arrestin GPR151 cells, luminescence; activation, % at 11.2 µM; 1% of 650,000 active; in the data active = activation above about 4.9%
FBW7 activator: human FBW7 E3 ligase activation, primary screen | Q969H0 | AlphaScreen FBW7–phospho-cyclin E peptide binding, activator screen | AID 1259310 | normalized activity (activation), % at 26.1 µM | 0.13% of 650,000 active; in the data active = normalized activity above about 1.9%;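 also: purified mutant Fbw7 with reduced substrate affinity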
Hits are given with their value; . = inactive; ! = a repeat was not active.

SMILES	MITF primary	TEAD-YAP block	GPR151 ag	FBW7 activator
O=C(O)c1ccccc1/C=N/Nc1nc2ccccc2s1	.	94	.	.
COc1cc(/C=C2\SC(N)=NC2=O)ccc1OC(=O)c1ccc(Cl)cc1	.	.	.	.
COC(=O)C1=C(C)NC2=C(C(=O)CC(c3cccs3)C2)C1c1ccsc1 (stereo not given)	.	33	.	.
CCOC(=O)/C=C(\C)Nc1nc(S(=O)(=O)c2ccc(C)cc2)c(Cl)s1	.	.	.	.
Cc1ccc(NC(=O)c2ccc(OCC(=O)Nc3ccccc3)cc2)cc1	.	.	.	.
CCn1ncc(Cl)c1C(=O)Nc1cccc(Cl)c1Cl	.	.	.	.
COc1ccc(-n2ncc3c(N4CCCCC4)ncnc32)cc1	.	91	.	.
COc1ccc(-n2ncc3c(Nc4ccccc4SC)ncnc32)cc1	.	55.3	.	.
Cc1ccccc1CNC(=O)CN(C)c1nnc(N2CCCC2=O)s1	.	.	.	.
CCNS(=O)(=O)c1ccc(NC(=O)c2ccccc2OCC)cc1	.	.	.	.
FC(F)(F)c1cccc(-c2cc(NCCCn3ccnc3)nc(-c3ccccn3)n2)c1	.	.	.	.
Cc1ccc(S(=O)(=O)N2CCCCC2CCNC(=O)C(=O)NCc2cccs2)cc1 (stereo not given)	.	48	.	.
Cc1cc(/C=C2/C(=N)N3C=CSC3=NC2=O)c(C)n1-c1ccccc1Cl	.	92	.	.
CC(C)(C)c1ccc(NC(=O)Nc2ccccc2NC(=O)c2ccccn2)cc1	.	68	.	.
C=CCSc1nnc(Cn2c(=O)sc3ccccc32)n1-c1ccccc1	.	.	.	.
CC(=O)c1ccc(Nc2c(C)n(C)n(-c3ccccc3)c2=O)cc1	.	.	.	.
CNc1nc(OCC(F)(F)F)nc(N2CCCC[C@H]2c2cccnc2)n1	.	.	.	.
O=C(OC12CC3CC(CC(C3)C1)C2)c1ccncc1	.	.	.	.
Cc1cccn2c(CN3CCOCC3)c(C(=O)N3CCCCC3)nc12	.	.	.	.
COc1ccccc1/C=C1/C=C(c2ccc3ccccc3c2)OC1=O	.	.	.	.
CCOCCCn1c(=S)[nH]c2cc(C(=O)N3CCN(Cc4ccc5c(c4)OCO5)CC3)ccc2c1=O	.	43.0	.	.
Cc1c(N=Cc2ccc(O)c([N+](=O)[O-])c2)c(=O)n(-c2ccccc2)n1C	.	.	.	.
COc1ccc2nc(NC(=O)c3sc4nc(C)cc(C)c4c3N)sc2c1	.	35	.	.
CCOC(=O)c1c(NC(=O)CSc2nnc(CNC(=O)Cc3ccc(OC)cc3)n2Cc2ccccc2)sc2c1CCCC2	.	.	.	.
O=C(NN=C1CCCC1)c1n[nH]c2c1CCCC2	.	41.6	.	.
SMILES	MITF primary	TEAD-YAP block	GPR151 ag	FBW7 activator
Cc1ccc(Nc2c(Cl)c(Cl)nc(Cl)c2C(F)(F)F)cc1	.	66.7	.	.
CCN(CC)c1ccc2cc(I)c(=O)oc2c1	.	.	.	2.9
C=CCn1c(SCCC)nc2c(c1=O)C1(CCCCC1)Cc1ccccc1-2	.	.	.	.
CCC1=NN2C(=N)/C(=C\c3ccc(SCc4ccco4)o3)C(=O)N=C2S1	86	.	.	.
CCOC(=O)c1ccccc1NC(=O)Cn1c(-c2nonc2N)nc2ccccc21	.	52	.	.
COc1ccc(-c2nc(NCCOc3ccccc3)c3ncn(CCN4CCCC4=O)c3n2)cc1	.	34	.	.
COc1ccc(C(Nc2cccc(C)n2)c2ccc3ccc(C)nc3c2O)cc1C (stereo not given)	.	42	.	.
C#CCN(CC=C)Cc1c(C(=O)N2CCCC2)nc2sccn12	.	.	.	.
O=C1OC(c2cccc3ccccc23)=N/C1=C/c1ccc2c(c1)OCO2	.	.	.	.
Cc1ccc(CS(=O)Cc2ccc(C(=O)NCc3ccc(F)cc3)o2)cc1 (stereo not given)	.	.	.	.
CCOCCCNC(=O)CC(c1ccccc1)c1ccccc1	.	.	.	.
COC(=O)C1=C(C)NC(C)=C(C#N)C1c1cccs1 (stereo not given)	.	35!	.	.
Cn1c(-c2ccccc2)cn2cc(-c3ccccc3)nc12	.	100	.	.
CCCNc1ncnc2c1cnn2-c1ccccc1	.	.	.	.
Cc1cccc(NC(=O)c2cnc(N3CCN(c4ncccn4)CC3)c3ccccc23)n1	.	53	.	.
CCN(CC)C(=O)COc1ncnc2sccc12	.	.	.	.
CCOC(=O)c1cnc2c(OC)cccc2c1Nc1cc(OC)c(OC)c(OC)c1	.	55.9	.	.
CC(C)(C)C1CCC(C(=O)OCC(=O)NCc2ccc3c(c2)OCO3)CC1 (stereo not given)	.	.	.	.
CN(C)C(=O)c1ccc(S(=O)(=O)NCc2ccncc2)cc1	.	37	.	.
